According to PubChem BioAssay:

Test: probe aNOTCH3 binding on compound microarray – biochemical, small-molecule microarray, 635/667 nm fluorescence, primary screen (AID 1120);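 further: probe is a biotin-tagged antibody raised against NOTCH3 rather than NOTCH3 protein; score merges spot fluorescence near 667 nm with spot signal to noise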
Conditions: higher = more signal

Compound | composite z-score
CC(C)N1CC=CC23O[C@@H]4C=CCOC(=O)[C@@H]4[C@H]2C(=O)N(CCCCCO)[C@@H]3C1=O (stereo not given in full) | -0.12
[N-]=[N+]=Nc1ccccc1C[C@@]1(C(=O)N2CCCCC2)N=C(c2ccc(OCCCO)cc2)O[C@@H]1c1ccccc1 | 0.107
OCC1C=C(/C=C/c2ccccc2)CN1Cc1ccccc1Br (stereo not given) | 0.0694
C=CC[C@@]1(C(=O)N2CCCCC2)N=C(c2ccc(OCCCO)cc2)O[C@@H]1c1ccccc1N=[N+]=[N-] | 0.185
CO[C@H]1O[C@H](CO)[C@@H](OC(=O)Nc2ccc(Oc3ccccc3)cc2)[C@H](OC(=O)Nc2ccc3c(c2)OCO3)[C@@H]1OC(=O)Nc1ccc2c(c1)OCO2 | 0.327
COCCOC(=O)N1C(=O)[C@@]2(c3ccccc31)[C@H](C(=O)N1CCc3cc(OC)c(OC)cc3C1)[C@H]1C(=O)O[C@H](c3ccccc3)[C@H](c3ccccc3)N1[C@@H]2c1ccc(O)cc1 | -0.0072
CCCCC(=C=CC[C@@H](O)c1cccc(OCCO)c1)C[C@@H](O)c1ccccn1 | -0.0881
CCOC(=O)C[C@H]1[C@H](OC(=O)c2cc3ccccc3oc2=O)[C@@H](NC(=O)CC(C)C)c2cc(OCCCO)ccc2N1C(=O)c1ccccc1 | -0.0044
CC(C)(C)OC(=O)CC[C@@]1(C(=O)N2CCCCC2)N=C(c2ccc(OCCCO)cc2)O[C@@H]1c1ccccc1 | 0.372
Cc1ccc(S(=O)(=O)N2C[C@@H](C(=O)O)[C@H](Sc3ccccc3)C[C@H]2c2ccccc2)cc1 | 0.418
O=C1[C@H]2C=C(Br)[C@H](C[C@@H]2OCCCCCCO)[C@@]12CO2 | 0.265
COc1ccc(C(=O)Nc2cccc(CN3C(=O)[C@]4(O[C@H](CCn5cc(CCO)nn5)[C@@H]([Si](C)(C)c5ccc(OC)cc5)[C@@H]4C)c4ccccc43)c2)cc1 | 0.0066
C=C[C@H](C)[C@@H](OC(=O)Nc1ccc(SC)cc1)c1ccc(O)c2ccccc12 | 0.0636
COCCOC(=O)N1C(=O)[C@@]2(c3cc(C#CC4(O)CCCCCC4)ccc31)[C@H](C(=O)Nc1nc3ccccc3s1)[C@H]1C(=O)O[C@H](c3ccccc3)[C@H](c3ccccc3)N1[C@@H]2c1ccccc1OCCO | -0.0647
C=CCC(OC(C)=O)[C@@H]1[C@@H](N(Cc2ccc(-c3ccccc3)cc2)C(=O)Cc2ccc(F)cc2)c2cc(OCCCO)ccc2N1C(=O)c1ccc2ccccc2c1 (stereo not given in full) | 0.119
CN(C)CCCC[C@@H]1NC(=O)[C@H]2C[C@@H](C(=O)NCCCCCN)[C@@H](c3cccc(OCCO)c3)N2C1=O | 0.313
C=CC[C@]1(C(=O)NCc2ccccc2)N=C(c2ccc(OCCCO)cc2)O[C@H]1c1ccccc1CN=[N+]=[N-] | 0.367
O=C(CS)NCCCCCNC(=O)[C@@H]1C[C@@H]2C(=O)NCC(=O)N2[C@@H]1c1ccc(O)cc1 | -0.189

Compound | composite z-score
C=CCC(OC(C)=O)[C@@H]1[C@@H](N(Cc2ccc(-c3cccc(C(F)(F)F)c3)o2)C(=O)c2cccc3ccccc23)c2cc(OCCCO)ccc2N1C(=O)Cc1ccc2ccccc2c1 (stereo not given in full) | -0.0465
C=CCC(OC(C)=O)[C@@H]1[C@@H](N(Cc2ccc(-c3cccc(C(F)(F)F)c3)o2)C(=O)Cc2ccc(OC)cc2)c2cc(OCCCO)ccc2N1C(=O)c1ccc2ccccc2c1 (stereo not given in full) | 0.0423
CC(C)CN1C(=O)[C@@]2(c3ccc([N+](=O)[O-])cc3)CC(=O)N(C3CCCCC3)[C@@H]2c2ccc(CO)cc21 | -0.357
O=C1C2C=CC(C(O)C=Cc3ccc([N+](=O)[O-])cc3)N(n3cnnc3)C2C(=O)N1Cc1ccccc1 (stereo not given) | 0.177
O=C1O[C@H](c2ccccc2)[C@H](c2ccccc2)N2[C@H]1[C@@H](C(=O)NC[C@H](O)c1ccccc1)[C@]1(C(=O)Nc3ccc(C#CC4=CCCCC4)cc31)[C@H]2c1ccccc1OCCO | 0.0527
O=C1NC(=O)C2C1C=CC(C(O)c1ccc(I)cc1)N2Nc1ccc(Cl)cc1Cl (stereo not given) | 0.387
CC(C)CCC[C@@H](C)[C@H]1CC[C@@]2(C)C3=C(CC[C@]12C)[C@@]1(C)CC[C@H](OC(=O)c2ccc(C(F)(F)F)nc2)C(C)(C)C1CC3 (stereo not given in full) | -0.111
CC(C)(C)OC(=O)CC[C@]1(C(=O)NCCN2CCOCC2)COC(c2ccc(OCCCO)cc2)=N1 | 0.199
CN1C(=O)C2C=CC(C(O)c3ccccc3)N(N3CCCCC3)C2C1=O (stereo not given) | 0.237
CC[C@@H]1C=C(C(=O)O)[C@H](c2cccc3ccccc23)N1S(=O)(=O)c1ccc(C)cc1 | 0.0225
C=CCNC(=O)[C@H]1[C@@H]2C(=O)O[C@@H](c3ccccc3)[C@@H](c3ccccc3)N2[C@@H](c2ccc(OCCO)cc2)[C@]12C(=O)Nc1ccc(C#CCC(C(=O)OC)C(=O)OC)cc12 | 0.116
C=CCN1Cc2ccccc2[C@@H]2OC(c3ccc(OCCCO)cc3)=N[C@]2(CCS(=O)(=O)c2ccccc2)C1=O | 0.233
C[N+](C)(C)CCCC[C@@H]1NC(=O)[C@H]2C[C@@H](C(=O)NCCCCCCNC(=O)CS)[C@@H](c3ccc(O)cc3)N2C1=O | -0.437
CC(=O)Nc1cc(Br)ccc1C(=O)NCc1ccccc1 | -0.0311
O=C1C2C=CC(C(O)c3ccc4c(c3)OCO4)N(Nc3ccc([N+](=O)[O-])cc3)C2C(=O)N1c1ccccc1 (stereo not given) | 0.0225
COc1ccc(C(O)C2C=CC3C(=O)N(C)C(=O)C3N2N(c2ccccc2)c2ccccc2)c2ccccc12 (stereo not given) | 0.237
COc1cc2c(cc1O)C=[N+](Cc1cc3c(cc1Br)OCO3)CC2 | -0.185
